# According to PubChem BioAssay (NCI):
# This is part of a sample that, as a whole, favours compounds with a hit. Of some 79,000 tested, about 15% had one in any assay. Unmarked numbers belong to inactive results. Activity calls are given as the source filed them. Cut-off read from the data, not from the text of the source: active = growth inhibition above about 70%; inactive = the rest.
# What was measured:
# [1] = NCI Yeast Anticancer Drug Screen. Data for the rad50 strain (AID 155);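 note: 0% = growth of vehicle-only cultures of the same strain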; details: S. cerevisiae rad50 strain growth inhibition; at 50.0 µM; hits give high values
# Method in brief: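 Readout: growth inhibition relative to vehicle-treated cultures. Compound exposure was carried out in a genetically defined yeast strain deficient in DNA damage repair.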
# [2] = NCI Yeast Anticancer Drug Screen. Data for the mec2-1 strain (AID 157); details: S. cerevisiae mec2-1 strain, at 50.0 µM, hits give high values
# Method in brief: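 mec2-1 yeast strain, carrying an alteration in DNA damage repair or cell cycle control, was exposed to compounds; growth inhibition was measured relative to vehicle-treated controls.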
# [3] = NCI Yeast Anticancer Drug Screen. Data for the sgs1 mgt1 strain (AID 161);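 note: 0% = growth of cultures given vehicle only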; details: S. cerevisiae sgs1 mgt1 strain, at 50.0 µM, hits give high values
# Method in brief: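 Compounds are added to genetically altered yeast, and growth is compared with cultures given vehicle alone to give percent inhibition.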
# [4] = NCI Yeast Anticancer Drug Screen. Data for the cln2 rad14 strain (AID 165);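 note: 0% = growth equal to vehicle treated cultures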; details: S. cerevisiae cln2 rad14 strain, at 50.0 µM, hits give high values
# Method in brief: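 Yeast carrying cln2 and rad14 alterations (cell cycle control and DNA damage repair) were exposed to compounds. Growth inhibition was measured against vehicle-treated controls.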
# [5] = NCI Yeast Anticancer Drug Screen. Data for the bub3 strain (AID 167); details: S. cerevisiae bub3 mutant strain, at 50.0 µM, hits give high values
# Method in brief: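 Readout: yeast growth inhibition, expressed relative to vehicle-only wells. The test organism is a mutant strain from a panel with lesions in DNA repair or checkpoint genes.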
# [6] = NCI Yeast Anticancer Drug Screen. Data for the mlh1 rad18 strain (AID 175); details: S. cerevisiae mlh1 rad18 strain growth inhibition; at 50.0 µM; hits give high values
# Method in brief: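 Growth inhibition of the yeast strain was measured after compound exposure and expressed relative to vehicle-treated controls. The strain carries defined defects in DNA damage repair.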
SMILES,growth inhibition [1],growth inhibition [2],growth inhibition [3],growth inhibition [4],growth inhibition [5],growth inhibition [6]
CC(C)CCCC(C)C1CCC2C3CC(=O)C4C=CCCC4(C)C3CCC12C (configuration not stated),39.1%,19.5%,27.6%,24%,2.65%,34%
O=C1NC(=S)SC1=C1CCCCC1,22.9%,42.5%,41.6%,34.5%,37.9%,28.2%
CCOC(=O)/C(=C\c1ccc(N(C)C)cc1)S(=O)(=O)C(F)(F)C(F)(F)C(F)(F)C(F)(F)F,2%,9.6%,6.1%,-9.7%,4.75%,15.2%
COc1ccc2ccccc2c1C(Cc1ccccc1)NCCO (configuration not stated),-17.2%,-20.4%,-2.3%,-4.95%,-0.55%,-2.75%
CC12O[C@H](c3ccccc3)[C@H](c3ccccc3)N1C(=O)C1(C(=O)OCc3ccccc3)CC12 (some centres not stated),11.3%,-7.35%,6.4%,2.15%,-7.05%,-3.45%
CC(Cc1ccccc1)NC(=O)C1CC2CCCCN2C1C (configuration not stated),4.95%,20.4%,57.2%,45.9%,45.5%,48.6%
CC(O)CSCC(C)O (configuration not stated),10.1%,-4.2%,-16.7%,12.4%,-7.7%,3.05%
O=C(CCC(=O)Nc1cc(Cl)ccc1Cl)CC(=O)c1ccc([N+](=O)[O-])cc1,10.1%,28.9%,4.35%,13.8%,-2%,40.4%
COc1ccc([N+](=O)[O-])c2c1CONC2(C)C(=O)O (configuration not stated),8.95%,16.2%,8.2%,-4.95%,3.75%,16.2%
CCCCCCCCCCCCCCCCCC1(c2ccccc2)NC(=O)NC1=O (configuration not stated),9.5%,10.3%,30.5%,12.9%,5.8%,-13.1%
CN(C)S(=O)(=O)C(C(N)=O)c1ccccc1 (configuration not stated),-8.75%,10.6%,19.4%,-14.9%,7.65%,10.4%
c1ccc(Cn2nnc(-c3ccccc3)n2)cc1,19.3%,8.45%,5.3%,-10.3%,32.9%,18.4%
CCC(=O)c1cc(-c2cc(C(=O)CC)[nH]n2)n[nH]1,-27.5%,3.95%,-5.7%,-18.4%,2.15%,3.85%
O/N=C1\CCC2CCCCC12 (configuration not stated),27.5%,14.5%,2.55%,19.1%,1.05%,24.9%
O=C1c2cccc3cc([N+](=O)[O-])cc(c23)C(=O)N1CC1CCCO1 (configuration not stated),75.3% (active),15.8%,30.6%,18.1%,26.1%,3.15%
O=C(CCc1cc(O)ccc1O)OCCc1ccccc1,30.9%,71.2% (active),91.6% (active),85.3% (active),88.4% (active),91.5% (active)
Cc1ccc(Nc2nc(=O)[nH]c(=O)[nH]2)cc1N,-11.7%,1.65%,20.3%,11.7%,27.1%,-54.5%
O=[N+]([O-])c1ccc(S(=O)(=O)N/N=C\c2cc([N+](=O)[O-])ccc2O)cc1,11.8%,-1.4%,11.2%,-35.2%,1.55%,26.6%
CC(=O)CC(=O)Nc1cccc(NC(=O)CC(C)=O)c1,-16.4%,8.45%,-10.6%,3.85%,-5.8%,-20.6%

SMILES,growth inhibition [1],growth inhibition [2],growth inhibition [3],growth inhibition [4],growth inhibition [5],growth inhibition [6]
CC(Cc1cccc2ccccc12)(C(=O)O)C(=O)O,7.15%,-4.1%,11.5%,-14.2%,-7.5%,0.05%
COc1ccc(Nc2nc(N)nc3c2ncn3C2OC(CO)C(O)C2O)cc1 (configuration not stated),-9.6%,-17.9%,-13.2%,-7%,2.05%,-11.5%
O=C(O)CSC1=NNC2(C(=O)N1)c1ccccc1-c1ccccc12,1.8%,-2%,18.4%,-2.1%,-3.85%,24.1%
O=C1OC(/C=C/c2ccccc2)=NC/1=C\c1ccc(Cl)cc1,23.4%,14.1%,23.6%,13.7%,7.15%,10.2%
O=C(Nc1nc2ncn(CC(COc3ccccc3)OC(=O)c3ccccc3)c2c(=O)[nH]1)c1ccccc1 (configuration not stated),-9.85%,9.55%,6.5%,15.2%,12.2%,-6.65%
COc1ccc(OC)c(N=Nc2cc(OC)ccc2OC)c1,-13.6%,-7.8%,1.1%,-13.8%,3.3%,-11.9%
CC(=O)Nc1cc2cc(NS(=O)(=O)c3cc(C(F)(F)F)cc(C(F)(F)F)c3)ccc2oc1=O,0%,-10.2%,-4.9%,17.4%,-9.95%,10.9%
CCc1cc(Cc2cc(CC)c(NC(=O)C(=O)CC(=O)c3sc(-c4cccnc4)nc3C)c(CC)c2)cc(CC)c1NC(=O)C(=O)CC(=O)c1sc(-c2cccnc2)nc1C,-26.8%,-26.9%,-27.8%,-0.05%,-35.9%,-19.8%
CCOC(=O)C[N+]1(C)CCC(O)CC1 (configuration not stated),3.15%,26.1%,-2.55%,-0.45%,16.6%,7.55%
CCN1CCCC1CO (configuration not stated),-1.15%,-25.1%,-10.1%,0.1%,-4.35%,6.65%
CC1C(=O)OC2CC[N+]3(C(=O)C(F)(F)F)CC4OC4(COC(=O)C(C)(O)C1(C)O)C23 (configuration not stated),-13.2%,-32%,-12.8%,2.2%,0.65%,-8.9%
Nc1ncnc2c1nc(-c1ccccc1)n2C1OC(CO)C(O)C1O (configuration not stated),27.4%,35.2%,-10.7%,9.75%,35.5%,34.4%
O=C(/C=C\c1ccccc1)C(C(=O)/C=C/c1ccccc1)C(=O)c1ccccc1 (configuration not stated),-1.5%,-3.05%,3.15%,14.9%,-1.25%,32.8%
CC(C)N1C(=O)c2cccc3c(Br)ccc(c23)C1=O,97.8% (active),99.3% (active),97.2% (active),98.4% (active),99.2% (active),98.5% (active)
Cc1cccc(C(C)(C)C)c1NC(=O)/C(Cc1nc2ccc([N+](=O)[O-])cc2[nH]c1=O)=N/NC(=O)C[N+](C)(C)C,6.4%,-10.4%,-9.1%,-17.4%,-18.9%,-22.6%
Cc1cccc(NC(=O)Nc2ccccc2)n1,4.65%,0.9%,9.55%,-71.5%,-18.9%,-10.1%
CC(=O)c1c(C)cc(C)nc1C,14.8%,-12.2%,17.4%,10%,30.6%,9%
COc1ccc(C=Nc2ccc3c(c2)OCO3)cc1Br,16.9%,16.9%,11.7%,14.6%,9.4%,19.2%
